pPAFAH FP inh – pPAFAH enzyme inhibitors, primary screen, biochemical, fluorescence polarization, human; inhibition, % at 3.39 µM; recombinant pPAFAH, FP-rhodamine probe fluorescence polarization; hit rate 1.5% among 330,000; Platelet-activating factor acetylhydrolase (Homo sapiens), Q13093;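 active means inhibition above the mean inhibition across the screen plus 3 SD, cut at about 25% in these data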;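 further: inhibitors block binding of the rhodamine activity-based probe so polarization drops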
Target sequence (Q13093 whole entry, looked up): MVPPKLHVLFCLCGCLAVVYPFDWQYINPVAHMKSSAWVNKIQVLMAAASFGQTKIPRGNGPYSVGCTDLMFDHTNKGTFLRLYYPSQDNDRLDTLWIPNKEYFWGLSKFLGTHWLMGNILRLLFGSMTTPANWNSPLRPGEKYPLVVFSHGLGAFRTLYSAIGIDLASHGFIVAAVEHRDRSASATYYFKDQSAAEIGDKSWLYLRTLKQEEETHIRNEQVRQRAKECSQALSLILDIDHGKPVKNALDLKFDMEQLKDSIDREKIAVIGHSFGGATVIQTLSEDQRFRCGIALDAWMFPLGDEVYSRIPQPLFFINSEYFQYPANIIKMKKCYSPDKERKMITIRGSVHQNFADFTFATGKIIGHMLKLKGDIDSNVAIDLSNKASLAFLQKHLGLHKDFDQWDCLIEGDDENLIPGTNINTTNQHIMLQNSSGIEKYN
PAFAH1B2 inh – PAFAH1B2 enzyme inhibitors, primary screen, biochemical, fluorescence polarization, human; Platelet-activating factor acetylhydrolase IB subunit alpha2 (Homo sapiens), P68402; recombinant PAFAH1B2, FP-rhodamine activity probe; inhibition, % at 3.39 µM; hit rate 1.2% among 340,000;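 active means inhibition above the mean of all tested compounds plus 3 SD, cut at about 24% in these data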
Fam108B inh – mouse Fam108B serine hydrolase inhibitors, primary screen, counter-screen for RBBP9 inhibitor project, biochemical, fluorescence polarization; inhibition, % at 9.51 µM; hit rate 0.33% among 300,000; recombinant Fam108B, FP-Rh probe fluorescence polarization; AID 1947, 2009;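 active means inhibition above the screen mean inhibition plus 3 SD, computed separately per campaign, cut at about 18% in these data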;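 further: inhibitors lower polarization as less probe binds the enzyme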
PAFAH2 inh – PAFAH2 enzyme inhibitors, primary screen, biochemical, fluorescence polarization, human | Platelet-activating factor acetylhydrolase 2, cytoplasmic (Homo sapiens), Q99487 | recombinant PAFAH2, FP-rhodamine activity probe | inhibition, % at 3.39 µM | hit rate 0.99% among 340,000 | AID 492956, 2010;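 active means inhibition above the mean over all tested compounds plus 3 SD, cut at about 30% in these data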;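 further: inhibitors block probe labeling of enzyme so polarization drops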
PAFAH1B3 FP inh – PAFAH1B3 enzyme inhibitors, primary screen, biochemical, fluorescence polarization, human; hit rate 0.28% among 340,000; AID 492972, 2010; Platelet-activating factor acetylhydrolase IB subunit alpha1 (Homo sapiens), Q15102; inhibition, % at 3.39 µM; recombinant PAFAH1B3, FP-rhodamine probe;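 active means inhibition above the screen-wide average of all tested compounds plus 3 SD, cut at about 25% in these data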
PME-1 inh – PME-1 inhibitors via competitive probe labeling, primary screen, biochemical, fluorescence polarization, FP-Rh probe, HTS. inhibition, % at 5.9 µM. Protein phosphatase methylesterase 1 (Homo sapiens), Q9Y570. recombinant PME-1. hit rate 0.53% among 320,000;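 active means inhibition above the campaign mean of all compounds plus 3 SD, cut at about 26% in these data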;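 further: competitive labeling of PME-1 active site by serine hydrolase directed probe; inhibitors block probe labeling so polarization falls and inhibition rises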
PAFAH2 confirm – PAFAH2 enzyme inhibitors, confirmation, biochemical, fluorescence polarization, human | shares compounds with PAFAH2 inh | recombinant PAFAH2, FP-rhodamine activity probe | inhibition, % at 3.39 µM | hit rate 65% among 2,300;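 active means mean inhibition over three repeats above a set limit taken from the earlier primary screen, cut at about 30% in these data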;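 further: inhibitor blocks binding of rhodamine activity probe so polarization falls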
PAFAH1B3 confirm – PAFAH1B3 enzyme inhibitors, confirmation, biochemical, fluorescence polarization, human; inhibition, % at 3.39 µM; recombinant PAFAH1B3, FP-Rh activity-based probe; shares compounds with PAFAH1B3 FP inh; hit rate 30% among 390;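 active means average inhibition over triplicate runs above the hit cutoff set in the earlier primary screen, cut at about 25% in these data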
Of the large screens only hits and unclear results are named; the others gave an inactive call (follow-up assays come after a bar, where shown). Only some compounds are listed: those with a hit (about 2.8% of all), similar ones and a draw of the others.

O=C(c1ccc2c(c1)OCO2)N1CCC2(CC1)OCCO2	none
CCOc1ccc(N2C(=O)/C(=C\c3cccs3)C(=O)NC2=S)cc1	none (no result: PAFAH1B2 inh, PAFAH2 inh, PAFAH1B3 FP inh)
COc1ccc2c(CN3CC=C(c4ccccc4)CC3)cc(=O)oc2c1	none
CC12CCC(=O)C=C1CCC1C2CCC2(C)C(O)CCC12 (stereo not drawn)	PAFAH2 inh 34 | PAFAH2 confirm inactive
COc1cc2c(cc1O)[C@@H]1Cc3ccc(OC)c(O)c3CN1CC2	PAFAH1B3 FP inh 37 | PAFAH1B3 confirm inactive
CC(Cc1ccccc1)N1Cc2ccccc2C1 (stereo not drawn)	none
CCc1ccc2c(CN3CC=C(c4ccccc4)CC3)cc(=O)oc2c1	PAFAH1B3 FP inh 27 | PAFAH1B3 confirm inactive
COc1ccc(N2C(=O)NC(=O)/C(=C/c3ccc4c(c3)Cc3ccccc3-4)C2=O)cc1	none (no result: PAFAH1B2 inh, PAFAH2 inh, PAFAH1B3 FP inh)
COC(=O)C1=C(c2ccc(OC)c(OC)c2)C[C@@H]2CC[C@H]1N2C(=O)NCCOc1ccccc1Cl	none (no result: Fam108B inh)
Cc1ccc(N2C(=O)NC(=O)/C(=C\c3cccn3C(C)(C)C)C2=O)cc1	PAFAH2 inh 43 | PAFAH2 confirm inactive
CCOc1ccc(N2C(=O)/C(=C/c3ccco3)C(=O)NC2=S)cc1	PAFAH2 inh 94 | PAFAH2 confirm 63
CCC(C)n1c(O)c(/C=N/Nc2ccccc2)c(=O)[nH]c1=S (stereo not drawn)	PAFAH2 inh 40 | PAFAH2 confirm inactive
O=P(Oc1ccccc1)(Oc1ccccc1)C(O)c1ccccc1 (stereo not drawn)	PAFAH2 inh 30, PME-1 inh 46 | PAFAH2 confirm inactive
Cn1c(O)c(C(=N)COc2ccccc2)c(=O)n(C)c1=O	none
CCC(C)n1c(O)c(C=NCCc2ccccc2)c(=O)[nH]c1=S (stereo not drawn)	PAFAH2 inh 47 | PAFAH2 confirm 45
CC(C)(C)C(=O)C(Oc1ccc(Cl)cc1)n1cncn1 (stereo not drawn)	none (no result: pPAFAH FP inh, Fam108B inh, PME-1 inh)
CC(C)C[C@H](NP(=O)(O)O[C@@H]1O[C@@H](C)[C@H](O)[C@@H](O)[C@H]1O)C(=O)N[C@@H](Cc1c[nH]c2ccccc12)C(=O)O	none
Cc1cccc(N2C(=O)NC(=O)/C(=C\c3ccc4c(c3)CCCN4Cc3ccccc3)C2=O)c1	PAFAH2 inh 33 | PAFAH2 confirm 37
NC(=O)Nc1ccc(C(=O)OCC(=O)Nc2ccc(Cl)cc2C(=O)c2ccccc2)cc1	PAFAH2 inh 70 | PAFAH2 confirm 52
COC(=O)C1=C(c2cccc(OC)c2OC)C[C@@H]2CC[C@H]1N2C(=O)NCCCOC(C)C	none
CCC(C)n1c(O)c(C=NCC2CCCO2)c(=O)[nH]c1=S (stereo not drawn)	PAFAH2 inh 51 | PAFAH2 confirm 38
Cc1cccc(N2C(=O)NC(=O)/C(=C\c3cc(C)n(-c4sc5c(c4C#N)CCCC5)c3C)C2=O)c1C	PAFAH2 inh 33 | PAFAH2 confirm inactive
c1ccc2c3c([nH]c2c1)C1(CCNCC1)NCC3	none
CC1=Nc2cc(C(=O)N3CCC4(CC3)OCCO4)ccc2Sc2ccc(Cl)cc21	none
CC1=CC(=O)NP(=O)(Oc2ccc3ccccc3c2)N1 (stereo not drawn)	PAFAH2 inh 45 | PAFAH2 confirm inactive
Cc1ccc2[nH]c(C)c(CCNCc3cccnc3)c2c1	none
CCC(C)n1c(O)c(/C=N/NC(=O)c2ccncc2)c(=O)[nH]c1=S (stereo not drawn)	PAFAH2 inh 58 | PAFAH2 confirm 62
Cc1cc(/C=C2/C(=O)NC(=O)N(Cc3ccco3)C2=O)c(C)n1-c1ccccc1O	PAFAH2 inh 32 | PAFAH2 confirm inactive
CCC(C)NC(=O)c1c(N)n(CCCOC)c2nc3ccccc3nc12 (stereo not drawn)	PAFAH1B3 FP inh 62 | PAFAH1B3 confirm inactive
O=C1NC(=O)N(C2CCCCC2)C(=O)C1C1c2ccccc2C(=O)N1Cc1ccccc1 (stereo not drawn)	PAFAH2 inh 45 | PAFAH2 confirm 41
Oc1cccc2nc3ccccc3nc12	PAFAH1B3 FP inh 35 | PAFAH1B3 confirm inactive
CN(C)C(=O)Oc1ccc2nnc3ccnn3c2c1	none
C=CC(=O)NCNC(=O)C=C	none (no result: Fam108B inh)
C/C(=N\N(C)c1ccccc1)c1c(O)[nH]c(=O)[nH]c1=O	none
NP(=O)(OCC(F)(F)F)Oc1ccccc1 (stereo not drawn)	none
CC(=O)N1N=C(c2c(O)n(C)c(=O)n(C)c2=O)CC1c1ccccc1 (stereo not drawn)	none
CCCCn1c(NS(=O)(=O)c2ccccc2)c(C(=O)OCC)c2nc3ccccc3nc21	PAFAH1B3 FP inh 51 | PAFAH1B3 confirm inactive
O=c1[nH]c(=O)n(Cc2ccc(F)cc2)c(O)c1C=NCCCn1ccnc1	none
CCOC(=O)c1cncn1[C@H](C)c1ccccc1	none (no result: PAFAH1B2 inh, PAFAH2 inh, PAFAH1B3 FP inh)
O=C(N/N=C/C1C(=O)NC(=S)N(c2ccccc2)C1=O)c1cc(Br)c(O)c(Br)c1 (stereo not drawn)	PAFAH2 inh 37 | PAFAH2 confirm inactive
